# Assay results from PubChem BioAssay (NCI).
# About 83,000 compounds went through this panel and 20% of them were active in at least one assay; those are over-represented in the sample as a whole.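 Plates (96-well) were seeded with cells, treated with compound at one concentration, and incubated for 48 hours before percent growth was determined.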 Unmarked numbers belong to inactive results. Active and inactive are the calls of the source.
# Test system: OVCAR-4 ovarian
# Assay: NCI-60 one-dose screen, 48 h (100 = growth as untreated, 0 = no growth, -100 = all killed)
# Details: 10 µM
# Procedure: Growth inhibition of the OVCAR-4 human tumor cell line is measured as a screen for anti-cancer activity. Cells are grown in 96 well plates and exposed to the test compound for 48 hours. Compounds are tested at a single concentration, which is 10^-5 M for most compounds. The reported endpoint is percent growth (GI% or GIPRCNT), where numbers from 0 - 100% represent growth inhibition, and numbers from -100% - 0 represent cell death. For example, a value of 40 represents 60% growth inhibition. A value of 0 means no net growth occurred over the course of the experiment. A value of -40 indicates 40% of cells at the beginning of the experiment died by the end of the experiment. A value of -100 means all cells are dead at the end of the experiment.
# NCI-60 Human Tumor Cell Lines Screen was performed using the standard one-dose NCI protocol, which is described in more detail at https://dtp.cancer.gov/discovery_development/nci-60/default.htm.
# Compounds with GIPRCNT values below 10 were considered active. Activity score was based on GIPRCNT using the following formula: […]
# Score is 0 for GIPRCNT values of 100 or above, 50 for GIPRCNT values of 0, and 100 for GIPRCNT values of -100.
row,Compound,growth
1,C#CC[Se]C(=O)c1ccc2n[se]nc2c1,74.5%
2,COc1cc2cc(C(=O)N3C[C@@H](CCl)c4c3cc(OC(=O)N3CCN(C)[C@@H]5CSSC[C@H]53)c3ccccc43)[nH]c2c(OC)c1OC,-54.7% (active)
3,CC1=C2C(=C[C@@](C)(COP(=O)(Oc3ccccc3)Oc3ccccc3)[C@@H]2O)C(=O)[C@@](C)(O)C12CC2,-72.9% (active)
4,COc1cc2cc(C(=O)N3C[C@@H](CCl)c4c3cc(OC(=O)N3CCN(C)[C@@H]5CSSC[C@@H]53)c3ccccc43)[nH]c2c(OC)c1OC,-6.86% (active)
5,CC12OOC(C)(OO1)C2CCC(=O)NCCCNc1ccnc2cc(Cl)ccc12 (stereo not given),-42.2% (active)
6,O=C(/C=C/c1ccco1)c1nc2ccccc2n1Cc1ccc(Br)cc1,46.5%
7,O=C(NCCCCC(c1ccc(F)cc1)c1ccc(F)cc1)Nc1ccc([N+](=O)[O-])c(C(F)(F)F)c1,11.5%
8,C[C@H]1[C@H](OC(=O)CCC(=O)N(CCCc2cn(-c3ccc([N+](=O)[O-])cc3)nn2)CCNc2ccnc3cc(Cl)ccc23)O[C@@H]2OC3(C)CC[C@H]4[C@H](C)CC[C@@H]1[C@@]24OO3,41.8%
9,O=C(/C=C/c1ccccc1)c1nc2ccccc2n1Cc1ccc(Br)cc1,27%
10,O=C(/C=C/c1cccc(Br)c1)c1nc2ccccc2n1Cc1ccc(Br)cc1,35.3%
11,O=C(/C=C/c1ccccc1)c1nc2ccccc2n1Cc1ccc(F)cc1,47.7%
12,O=C([Se]C1C=CCCC1)c1ccc(C(=O)[Se]C2C=CCCC2)s1 (stereo not given),-95.3% (active)
13,N#C[Se]CC(=O)Nc1cccc(C(F)(F)F)c1,36.8%
14,COC(=O)C[C@](O)(CCC(C)C)C(=O)O[C@H]1C(OC)=C[C@@]23CCCN2CCc2cc4c(cc2[C@@H]13)OCO4,-22.7% (active)
15,O=C(/C=C/c1ccc(F)cc1)c1nc2ccccc2n1Cc1ccc(Br)cc1,19.2%
16,C#CC[Se]C(=O)c1ccc(C(=O)[Se]CC#C)s1,103%
17,CN(C)CCc1cn(C2CCC2)c2cccc(O)c12,86.6%
18,CC(C)C[C@H](NC(=O)CNC(=O)C[C@H]1O[C@@H]2OC3(C)CC[C@H]4[C@H](C)CC[C@@H]([C@H]1C)[C@@]24OO3)B(O)O,22.1%
19,CC(C)N=C([Se])NC(=O)c1ccccc1,3.7% (active)
20,C=CC[Se]C(=O)c1cncc(C(=O)[Se]CC=C)c1,-62.8% (active)

row,Compound,growth
1,O=C(/C=C/c1ccco1)c1nc2ccccc2n1Cc1ccc(F)cc1,48%
2,CCOC(=O)C1=C(Nc2ccccc2)C(=O)OC12C(=O)Nc1ccccc12 (stereo not given),107%
3,COC(=O)c1ccc(-n2cc(CCCN(CCNc3ccnc4cc(Cl)ccc34)C(=O)CCC(=O)O[C@@H]3O[C@@H]4OC5(C)CC[C@H]6[C@H](C)CC[C@@H]([C@H]3C)[C@@]46OO5)nn2)cc1,46.2%
4,O=C(NC([Se])=NC1CCCCC1)c1ccccc1,75.7%
5,O=C(/C=C/c1ccc(Cl)cc1)c1nc2ccccc2n1Cc1ccc(F)cc1,58.8%
6,CC12OOC(C)(OO1)C2CCC(=O)OCCNc1ccnc2cc(Cl)ccc12 (stereo not given),-39.8% (active)
7,CC[C@@]12CC(C(=O)OC)=C3Nc4cc5c(cc4[C@@]34CCN(C[C@H]3O[C@H]31)[C@@H]24)[C@@H]1[C@H](O5)[C@@H](O)[C@@]2(CC)CC(C(=O)OC)=C3Nc4cc(OC)ccc4[C@@]34CCN1[C@@H]24,5.36% (active)
8,CC(C)N=C([Se])NC(=O)c1cccs1,83%
9,COC(=O)C[C@](O)(CCCC(C)C)C(=O)O[C@H]1C(OC)=C[C@@]23CCCN2CCc2cc4c(cc2[C@@H]13)OCO4,-9.31% (active)
10,CCOP(=O)(OCC)C(NC(C)=O)C(=O)SCCN (stereo not given),110%
11,CC12CCC3(CCC(=O)NCCCNc4ccnc5cc(Cl)ccc45)[C@@](C)(OO[C@]3(C)O1)O2,33.1%
12,O=C(/C=C/c1ccc(Cl)cc1)c1nc2ccccc2n1Cc1ccc(Br)cc1,68.5%
13,CC[C@]12C=CCN3CC[C@@]4(c5ccc(OC)cc5N(C)[C@H]4[C@@](O)(C(=O)OC)[C@@H]1OC(=O)CCCC[P+](c1ccc(C)cc1)(c1ccc(C)cc1)c1ccc(C)cc1)[C@@H]32,-68.9% (active)
14,COc1cc(OC)c(/C=C/C(=O)c2nc3ccccc3n2Cc2ccc(F)cc2)c(OC)c1,56.7%
15,C=CCN=C([Se])NC(=O)c1ccc2c(c1)OCO2,108%
16,CCC[Se]C(=O)c1ccc(C(=O)[Se]CCC)s1,55.6%
17,COc1ccc2cc([C@H](C)C(=O)[Se]CCC#N)ccc2c1,-44.3% (active)
18,COC(=O)C[C@](O)(CCC(C)C)C(=O)O[C@@H]1C(OC)=C[C@]23CCCN2CCc2cc4c(cc2[C@H]13)OCO4,-42.4% (active)
19,CCOP(=O)(CC(F)(F)C(F)(F)F)OCC,-14.9% (active)
20,CC(=O)Oc1ccccc1C(=O)[Se]C(=NC(C)C)NC(C)C,-56% (active)
